PTHR1 ag: agonists of human PTHR1 parathyroid hormone receptor; AID 743266; 0.075% of 410,000 active; HEK293 GP2 PTHR1 cells, GloSensor cAMP luminescence, 1 h; Potency, µM (doses to about 115 µM), for the others: at the top dose activation, hits mostly activators; also: nearly all actives have a fitted effect of over 55% in size
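HEK-293-derived GP2 cells expressing PTHR1 and a GloSensor cAMP reporter, 3,000/well, plated overnight, given luciferin plus IBMX (each 0.5 mM as added) for 1 h at 37 °C, then compound for 1 h at 37 °C. Luminescence was read after 15 min at room temperature.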
HEK293 tox: cytotoxicity in counter-screen for GLP-1R inverse agonists; Potency, µM (series often up to 38.3 µM), inactives show top-dose activity change, negative = inhibition, hits mostly inhibitors; 0.13% of 410,000 active; AID 624418; HEK293 cAMP-luciferase reporter cells, luminescence, 24 h;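 also: loss of luciferase light is scored as toxicity; % is scaled to controls: 0 for no effect and ±100 for the full control effect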
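Compound-treated cells are incubated 24 hr at 37 deg C under 5% CO2 after a 12 hour attachment period, then luciferase detection reagent is added and luminescence is measured following 12 min at room temperature; lowered signal indicates toxicity.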
GLP-1R inv ag: inverse agonists of human GLP-1 receptor. P43220. HEK293 GLP-1R CRE-luciferase, luminescence, 24 h; GLP-1R form is constitutively active. Potency, µM (titrated, usually from 38.3 µM), inactives show at the highest dose activity change, negative = inhibition, usual class: inhibitors. 1.6% of 410,000 active; also: % is scaled to controls: 0 for no effect and ±100 for the full control effect; nearly all actives have a fitted effect of over 55% in size
Target sequence (P43220 whole entry, looked up): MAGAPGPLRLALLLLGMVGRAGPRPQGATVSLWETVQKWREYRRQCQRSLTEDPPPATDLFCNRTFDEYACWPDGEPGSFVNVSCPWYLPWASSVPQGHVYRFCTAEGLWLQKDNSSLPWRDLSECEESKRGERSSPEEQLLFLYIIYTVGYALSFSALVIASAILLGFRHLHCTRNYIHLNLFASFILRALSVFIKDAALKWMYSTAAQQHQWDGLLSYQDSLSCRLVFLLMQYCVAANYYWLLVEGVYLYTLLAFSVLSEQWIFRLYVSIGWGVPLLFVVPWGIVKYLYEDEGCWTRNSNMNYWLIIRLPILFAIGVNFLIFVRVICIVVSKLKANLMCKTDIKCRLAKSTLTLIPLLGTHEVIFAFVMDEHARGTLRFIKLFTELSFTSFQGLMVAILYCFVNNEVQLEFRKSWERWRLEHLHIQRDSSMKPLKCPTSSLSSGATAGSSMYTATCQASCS
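HEK293 cells stably co-expressing a cAMP-responsive luciferase reporter and constitutively active GLP-1R were seeded, incubated 12 h, then exposed to compounds for 24 h at 37 C. Luminescence was read 12 min after detection reagent; inverse agonists lower signal.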
GLP-1R agonist: GLP-1 receptor (human) agonism; P43220; HEK293 GLP-1R CRE-luciferase, luminescence, 4-6 h; cells express a hypersensitive GLP-1R form; Potency, µM (series often up to 45.6 µM), for inactives: top-dose activation, actives largely listed as activators; 0.007% of 380,000 active; AID 624172; also: % of control where 0% means no effect
Starred values were filed as active, the others as inactive; i = inactive; ? = inconclusive; . = no result given; ! = a repeat was not active; [ ] = another dose, or the depositor's remark. Rows were chosen to be rich in hits. Some 1.7% of all compounds tested hit in one or more screens of this group. Calls follow the shape of the dose curve; as a rule, active = well fitted curve in the direction sought with a large enough effect; inconclusive = small, poorly fitted or top-dose-only effect, or another doubt; inactive = no such curve, though single readings can be large; an effect the other way counts as inactive or inconclusive. Potency is read from the fitted curve at half-maximal effect.

SMILES	PTHR1 ag	HEK293 tox	GLP-1R inv ag	GLP-1R agonist
O=C(Nc1sc2c(c1C(=O)NCc1ccccc1)CCCC2)c1cc(=O)c2ccccc2o1	13%	3%	0%	.
O=C(c1cc2c(s1)CCCC2)N1CCN(Cc2ccc3c(c2)OCO3)CC1	-9%[57.5 µM]	-25%	13µM*	6%
COc1ccccc1NC(=O)Cn1c(=O)n(Cc2ccccc2)c(=O)c2c1c1cc(C)ccc1n2C	i	-8%	-6%	-8%
O=[N+]([O-])c1ccc(Sc2cccc3cccnc23)cc1	-35%	1%	103%	7%
CO/N=C(\C(=O)N[C@@H]1C(=O)N2C(C(=O)[O-])=C(C[n+]3cccc4c3CCCC4)CS[C@H]12)c1csc(N)n1	.	.	.	-2%
CC(NC(=O)CSc1n[nH]c(N)n1)c1ccccc1 (stereo not given)	i	-6%	7%	2%
Cc1cc(Cl)ccc1OCCCC(=O)N1CCN(S(=O)(=O)c2ccccc2)CC1	i	-21%	10µM*	3%
Cc1ccc(C)c(C(C)NC(=S)NC2CCCCC2)c1 (stereo not given)	-8%	-25%	2.8µM*	1%
CC1CCN(CC(=O)Nc2ccc(S(=O)(=O)N3CCC(C)CC3)cc2)CC1	25%	?	?	1%
CC12CCC(=O)N1C(C(=O)Nc1nc3ccc(Cl)cc3s1)CS2 (stereo not given)	-60%	-3%	2.8µM*	16%
CCc1ccc(NC(=O)Cc2cn(C)c3ccccc23)cc1	?	10%	10µM*	10%
CCN(CC)CCNC(=O)CCc1c(C)nc2c(c(C)nn2-c2ccc(C)cc2)c1C	-40%	?	1.6µM*	0%
NNC(=O)CNC(c1ccccc1)c1cc(Br)ccc1NC(=O)c1cccc(Cl)c1 (stereo not given)	i	-4%	?	-6%
O=C(NCC(c1cccs1)N1CCOCC1)c1cn(-c2ccccc2)nc1-c1ccc(Cl)cc1 (stereo not given)	i	9%	-16%	-9%
COc1ccc(SC[C@H](C)CN2CC[C@H](NC(=O)OCc3ccccc3)CCC2=O)cc1	-37%	16%	10µM*	12%
CCCS(=O)(=O)c1nc(S(=O)(=O)c2ccc(C)cc2)c(N2CCCC(C)C2)s1 (stereo not given)	-20%	-4%	13µM*	0%
Cc1ccc([C@@H]2CC=C(C(=O)O)[C@H](c3ccc(Cl)cc3)N2S(=O)(=O)c2ccc(C)cc2)cc1	-86%	-13%	?	-5%
COc1ccc(Cl)cc1NC(=O)Cc1ccc(NC(=O)N2CCCCc3ccccc32)cc1	i	-5%	?	.
CC(Oc1ccc(-c2ccccc2)c(F)c1)c1ccn(S(=O)(=O)c2ccc(Br)cc2)n1 (stereo not given)	-22%	-5%	7.1µM*	-2%
CCOC(=O)c1[nH]c(C)c(CCC(=O)Nc2ccc(C(C)=O)cc2)c1C	i	3%	0%	.
COc1cccc(C2CCCN2Cc2nc(CCC(C)C)no2)c1 (stereo not given)	-19%	15%	?	4%
CC(C)(C)OC(=O)N1CCC(c2c(C(=O)NCCN3CCOCC3)cnn2-c2ccc(F)cc2F)CC1	-18%	-10%	8%	.
Cc1cc(OCC(=O)N(Cc2ccc(N(C)C)cc2)Cc2ccco2)cc(C)c1Cl	-73%	2%	?	.
CCOc1ccc(N2C(=O)C(CC(=O)Nc3ccc(F)cc3)N(Cc3ccccn3)C2=S)cc1 (stereo not given)	i	-5%	10µM*	13%
CCOC(=O)c1cnc(-n2nc(C)cc2C)nc1NC(C)c1ccccc1 (stereo not given)	i	?	2.5µM*	-3%
SMILES	PTHR1 ag	HEK293 tox	GLP-1R inv ag	GLP-1R agonist
Cc1ccn2c(NC(C)(C)C)c(-c3cccs3)nc2c1	-9%	?	10µM*	3%
Cc1nc([N+](=O)[O-])cn1-c1ccc([N+](=O)[O-])cc1	.	.	.	6%
COc1ccc(NC(=O)Nc2cc(C(=O)NCc3ccc(C)cc3)ccc2N2CCCC2)cc1	-5%	8%	18%	.
Cc1ncc(C(O)c2ccc(N(C)C)cc2)n1Cc1ccccc1 (stereo not given)	-19%	3%	-19%	6%
COc1ccc(C2C=C(c3ccccc3)Nc3nc(NC(=O)/C=C/c4ccc(F)cc4)nn32)cc1 (stereo not given)	-25%	4%	5%	.
CC(CCc1ccccc1)NC(=O)CNc1cccc([N+](=O)[O-])c1 (stereo not given)	-12%	-10%	10µM*	10%
CCCCNC(=S)NNC(=O)CCn1cc(C)cn1	i	?	7.9µM*	-1%
Cc1ccc(NCCCn2cnc(C(=O)Nc3ccc(C)c(C)c3)n2)cc1C	i	-7%	-29%	0%
CCCCC1C(=O)NN(c2ccccc2)C1=O (stereo not given)	i	-15%	1.8µM*	5%
CC(C(=O)Nc1ccc(OC(F)(F)F)cc1)N1Cc2ccccc2C1=O (stereo not given)	50µM*	12%	?	.
CCN(c1ccccc1)S(=O)(=O)c1cc(C(=O)Nc2ccc(Br)cc2)ccc1F	-96%	-5%	2.5µM*	-5%
Cc1ccc(NC(=S)N=Nc2c(O)n(C)c3ccc(S(=O)(=O)N4CCOCC4)cc23)cc1	-12%	0.63µM*	-7%	9%
O=C(CN(Cc1ccccc1)S(=O)(=O)c1ccc(Br)cc1)NCc1ccco1	i	2%	7.9µM*	1%
O=C(NN=C1CCCC1)c1[nH]c2ccc(Br)cc2c1-c1ccccc1	-11%	?	5µM*	26%
CCc1c(C)sc2c1CCN(Cc1ccc(F)cc1)C2c1ccccc1 (stereo not given)	-41%	-6%	-30%	.
CCn1c(SCC(=O)N2CCN(c3ccccc3)CC2)nnc1-c1c[nH]c2ccccc12	-13%	2%	4µM*	-1%
CCCc1ccc(-c2cc(NC(=O)CSc3n[nH]c(N)n3)n(-c3ccccc3)n2)cc1	16µM*	6%	50%	3%
O=C1CCCC/C1=N\Nc1ccc(OCc2ccccc2)cc1	-22%	-23%	2.8µM*	5%
Cc1nc(N2CCCC2)ncc1C(=O)N1CCN(c2ccccc2F)CC1	i	4%	4%	.
Cc1ccc(C(=O)NCC2(c3ccccc3)CCCC2)cc1	i	77%	2.5µM*	18%
